For 73 compounds, outcome results are on record in PubChem BioAssay AID624300 (Southern Research Specialized Biocontainment Screening …, 2012).

Screen size: about 2,400 compounds; about 360 (15%) were called active.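 The calls were made as follows: active = viability falls under 70% at one or more tested concentrations, taken as toxicity; inactive = viability stays over 70% at every dose.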 The list is a sample of the results. Entries that show only a call come without a potency. Potency and affinity values are given separately.

This test in a line: viability loss in HeLa cells – cytotoxicity control for MgcRacGAP inhibitor project, dose response (AID 624300). To be noted: CellTiter-Glo luminescence, 24 h; series mostly up to 100 µM. A general note: In ATP-based viability assays light output follows the ATP content of the culture.
For `COc1ccc2cc(OCC(=O)NNC(=O)Nc3ccc(C(C)=O)cc3)ccc2c1`, the result was inactive.

Consider `COc1cc(/C=N/NC(=O)C(=O)Nc2ccccn2)ccc1O`, for which the outcome was inactive.

In the case of `O=[N+]([O-])c1cc(Br)c(O)c(C=Nc2ccc(N3CCOCC3)cc2)c1`, the result was inactive.

As to `CN(C)c1ccc(NS(=O)(=O)c2cc(Cl)ccc2Cl)cc1`, the outcome was inactive.

As for `CCOC(=O)N1CCC(N2CCN(S(=O)(=O)c3ccc4ccccc4c3)CC2)CC1`, the result was inactive.

With `Nc1ccc2c(c1)Cc1cc(N)c(Br)cc1-2`, the outcome was inactive.

Turning to `COc1cc(-c2cc(C(=O)O)c3c(OC)c(OC)c(OC)cc3n2)ccc1O`, the call was inactive.

Turning to `COc1cc(-c2cc(-c3ccc(F)cc3)nc(N)c2C#N)ccc1O`, the compound was classed as inactive.

With `O=C1CC(c2ccccc2)CC(O)=C1C=Nc1ccc(O)cc1` (stereo not drawn), the compound was called inactive.

As to `S=c1[nH]nc2sc3ccccc3n12`, the compound was classed as inactive.

For the compound `Oc1ccc(N2CCN(c3ccnc4cc(Cl)ccc34)CC2)cc1`, the result was inactive.

Consider `O=C(O)c1c2c(nc3ccccc13)/C(=C/c1ccc(O)cc1)CCC2`, for which the compound was classed as inactive.

With `COc1ccc(NS(=O)(=O)c2cccc(C(=O)NN=Cc3ccc(O)c(OC)c3)c2)cc1`, the compound was classed as inactive.

On to `COc1cc(/C=N/NC(=O)CN(Cc2ccco2)S(=O)(=O)c2ccccc2)ccc1O`, for which the call was inactive.

On to `COc1cc(/C=N/NC(=O)c2ccccc2)ccc1O`, for which the compound was classed as inactive.

Consider `COc1cc(/C=N/NC(=S)Nc2cccc(C(=O)O)c2)ccc1O`, for which the compound was called inactive.

For `COc1cc(/C=N/NC(=O)CCn2nnc3ccccc32)ccc1O`, the result was inactive.

Take `COc1cc(/C=N/NC(=O)CNC(=O)c2ccc3c(c2)OCCO3)ccc1O`: the compound was classed as inactive.

With `COc1cc(/C=N/NC(=O)CCc2ccccc2)ccc1O`, the call was inactive.

As to `COc1cc(/C=N/NC(=O)c2cccc([N+](=O)[O-])c2)ccc1O`, the compound was classed as inactive.

With `COc1cc(CN2CCC(C(=O)N3CCN(c4ccccc4F)CC3)CC2)ccc1O`, the compound was classed as inactive.

For the compound `COc1cc(/C=C/C(=O)OCC(=O)Nc2c(C)n(C)n(-c3ccccc3)c2=O)ccc1O`, the compound was classed as inactive.

For `Oc1ccc(Cl)cc1N=Cc1sc2ccccc2c1Cl`, the result was inactive.

Turning to `COCc1cc(C)nc(OCC(=O)N/N=C/c2ccc(O)cc2)c1C#N`, the outcome was inactive.

On to `O=C(Cc1cccs1)N/N=C\c1ccc(O)cc1`, for which the compound was classed as inactive.

In the case of `COCCNC(=O)COc1ccc(Nc2ccccc2)cc1`, the compound was called inactive.

Turning to `COc1ccc(N2CCN(c3ncccc3C#N)CC2)cc1`, the outcome was inactive.

On to `COc1cc(/C=C/C(=O)OCC(=O)NNC(=O)c2cc(Cl)ccc2OC)ccc1O`, for which the outcome was inactive.

On to `C=CCN1C(=O)CSC1=Nc1ccc(O)cc1`, for which the outcome was inactive.

Regarding `COc1ccc(N2CCN(CC(=O)N3c4ccccc4CC3C)CC2)cc1` (stereo not drawn), the outcome was inactive.

In the case of `Cc1[nH]c2ccccc2c1N=Nc1c(C)n(C)n(-c2ccccc2)c1=O`, the result was inactive.

As to `COc1ccc(NC(=O)c2ccc(NC(=O)CN3CCN(c4ccc(O)cc4)CC3)cc2)cc1`, the compound was classed as inactive.

Turning to `COc1ccc(NC2CCCN(C(=O)CCc3ccccc3F)C2)cc1` (stereo not drawn), the compound was classed as inactive.

Turning to `COC(=O)CCNCCSc1nnc(-c2ccco2)n1Cc1ccccc1`, the compound was classed as inactive.

In the case of `CCOC(=O)c1sc(/N=C/c2ccc(O)cc2O)cc1C`, the outcome was inactive.

Take `COc1cc(/C=N/NC(=O)c2ccc(=O)[nH]n2)ccc1O`: the compound was called inactive.

Consider `COc1cc(/C=N/NC(=O)c2nc(-c3ccccc3)n(-c3ccccc3)n2)ccc1O`, for which the compound was classed as inactive.

`COc1ccc(-c2ncc3ccccn23)cc1OC`: the result was inactive.

As for `COc1cccc(-c2ncc3ccccn23)c1`, the compound was classed as inactive.

Turning to `CS(=O)(=O)C1=NSC2=NC(=O)/C(=C\c3ccc(OC(=O)c4ccco4)c(Br)c3)C(=N)N21`, the outcome was inactive.

Regarding `CC(=O)Nc1ccc(S(=O)(=O)Nc2nc3ccccc3nc2Nc2ccc(C(=O)O)c(O)c2)cc1`, the result was inactive.

For `C[C@@H]1O[C@@H](OC[C@H]2O[C@@H](Oc3cc(O)c4c(=O)cc(-c5ccc(O)c(O)c5)oc4c3)[C@H](O)[C@@H](O)[C@@H]2O)[C@H](O)[C@H](O)[C@H]1O`, the compound was classed as inactive.

As for `CC/C(=C\c1ccc(N(C)C)cc1)c1ccncc1`, the call was inactive.

In the case of `CN(C)c1ccc(/C=N/O)cc1`, the compound was classed as inactive.

Regarding `C=CC[n+]1c(/C=C/c2ccc(OC(C)=O)c(OC)c2)ccc2ccccc21`, the outcome was inactive.

Regarding `Nc1cc(Cc2ccccc2)ccc1O`, the call was inactive.

As for `N#Cc1ccc(OCC(=O)Nc2ccc(N3CCCC3)cc2)cc1`, the compound was called inactive.

Take `O=C(Nc1ccc(N2CCCCC2)cc1)c1ccccc1`: the call was inactive.

Consider `COc1cc(N=Nc2ccc(C(=O)N(C)C)cc2)c(C)cc1N`, for which the result was inactive.

`N#CC1(Nc2ccc3c4c(cccc24)CC3)CCCCC1`: the compound was classed as inactive.

In the case of `Cc1cnc(NC(=O)C(C)N2CCN(C)CC2)s1` (stereo not drawn), the compound was called inactive.

As for `O=C(Nc1ccccc1Cl)Oc1ccc(-c2ccccc2)cc1`, the outcome was inactive.

On to `Cc1cc(NC(=O)CN2CCC(C)CC2)no1`, for which the call was inactive.

In the case of `COc1ccccc1NS(=O)(=O)c1ccc(C)c(C(=O)N2CCN(c3ccc(O)cc3)CC2)c1`, the compound was called inactive.

As for `Cc1ccc(C2C=NN(c3ccccc3)C2=O)cc1` (stereo not drawn), the result was inactive.

With `C=CCn1c(=O)/c(=C/c2ccc(O)cc2)s/c1=C(/C#N)c1nnc2n1CCCCC2`, the call was inactive.

Turning to `COc1ccc(NC2CCCN(C(=O)CCc3scnc3C)C2)cc1` (stereo not drawn), the outcome was inactive.

Consider `COc1cc(N)c2ncccc2c1SC`, for which the call was inactive.

With `COc1cc(N)c2ncccc2c1OC`, the compound was called inactive.

Take `COc1ccccc1N1CCN(/N=C/c2ccc(O)cc2O)CC1`: the result was inactive.

As for `COc1ccc(Br)cc1CN(C)CC(=O)NCCc1ccccc1`, the compound was classed as inactive.

Regarding `COc1ccc(CN2CCN(Cc3ccc(Br)cc3)CC2)c(OC)c1OC`, the call was inactive.

Regarding `COc1ccc(CNCc2cccc(OC)c2OC)cc1Br`, the outcome was inactive.

As for `COc1ccc(Br)cc1CNc1ccc(O)cc1`, the result was inactive.

Consider `Oc1ccc(/C=N/NC(=S)NCc2ccco2)cc1`, for which the result was inactive.

As for `CCN(CC)c1ccc(/C=N/N2CCOCC2)cc1`, the compound was called inactive.

For the compound `CCNc1nc(NCC)nc(N/N=C/c2ccc(O)c(O)c2)n1`, the compound was called inactive.

In the case of `COc1ccc(NC(=O)NS(=O)(=O)c2ccc(C)cc2)cc1OC`, the result was inactive.

Regarding `CCc1nnc(N/N=C/c2cc(Br)c(O)cc2O)n1N`, the call was inactive.

On to `COc1cc(/C=C/C(=O)OCC(=O)NCc2ccc(F)cc2)ccc1O`, for which the compound was classed as inactive.

In the case of `CCN(CC)c1ccc(Nc2nc(-c3cccnc3)cs2)cc1`, the call was inactive.

Take `CCN(CC)c1ccc(NC(=O)c2ccc(Br)o2)cc1`: the result was inactive.

On to `COc1ccc(N2CCC(CNC(=O)Nc3ccc(C)c(C)c3)C2)cc1` (stereo not drawn), for which the call was inactive.
